Our source for the inhibition values is ChEMBL document CHEMBL1961873, “Compounds: GSK PKIS; Assays: Nanosyn kinase panel” (2012).

In assay [1] the target is Ribosomal protein S6 kinase alpha-6 (Homo sapiens) (UniProt Q9UK32). The following applies: at 1 µM.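 Further: each value is a mean inhibition of RSK4 from a GSK PKIS panel screen.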
For assay [2], the target named is T1, Serine/threonine-protein kinase Sgk1 (Homo sapiens) (UniProt O00141).
T1 sequence (whole entry): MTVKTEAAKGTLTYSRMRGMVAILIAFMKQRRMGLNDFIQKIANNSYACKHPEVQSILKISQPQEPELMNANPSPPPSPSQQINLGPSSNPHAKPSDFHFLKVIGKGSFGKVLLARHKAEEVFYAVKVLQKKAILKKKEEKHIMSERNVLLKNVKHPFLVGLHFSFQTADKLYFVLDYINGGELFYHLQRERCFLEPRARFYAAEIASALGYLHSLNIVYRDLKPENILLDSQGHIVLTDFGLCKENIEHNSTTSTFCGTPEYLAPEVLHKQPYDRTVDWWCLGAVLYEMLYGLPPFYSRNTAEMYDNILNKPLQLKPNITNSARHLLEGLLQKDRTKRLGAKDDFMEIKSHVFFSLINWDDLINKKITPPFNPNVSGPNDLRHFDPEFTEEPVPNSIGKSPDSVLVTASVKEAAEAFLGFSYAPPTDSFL
The following applies: at 0.1 µM.

Assay [3] concerns the target T1, Serine/threonine-protein kinase Sgk1 (Homo sapiens). Particulars: at 1 µM.
In assay [4] the target is T2, Serine/threonine-protein kinase Sgk2 (Homo sapiens) (UniProt Q9HBY8).
T2 sequence (whole entry): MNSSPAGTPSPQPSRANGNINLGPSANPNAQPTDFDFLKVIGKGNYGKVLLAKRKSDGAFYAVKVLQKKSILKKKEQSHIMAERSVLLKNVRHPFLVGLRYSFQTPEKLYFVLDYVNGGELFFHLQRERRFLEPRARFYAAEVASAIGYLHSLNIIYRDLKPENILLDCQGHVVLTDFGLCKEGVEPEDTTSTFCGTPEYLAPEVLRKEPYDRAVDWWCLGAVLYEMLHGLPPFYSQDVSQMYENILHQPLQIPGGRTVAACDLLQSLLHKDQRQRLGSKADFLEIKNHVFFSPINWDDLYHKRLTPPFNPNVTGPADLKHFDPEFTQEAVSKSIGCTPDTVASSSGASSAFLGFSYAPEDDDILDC
The following applies: at 0.1 µM.

The target of assay [5] is T2, Serine/threonine-protein kinase Sgk2 (Homo sapiens). The following applies: at 1 µM.
Assay [6] addresses T3, Serine/threonine-protein kinase Sgk3 (Homo sapiens) (UniProt Q96BR1).
T3 sequence (whole entry): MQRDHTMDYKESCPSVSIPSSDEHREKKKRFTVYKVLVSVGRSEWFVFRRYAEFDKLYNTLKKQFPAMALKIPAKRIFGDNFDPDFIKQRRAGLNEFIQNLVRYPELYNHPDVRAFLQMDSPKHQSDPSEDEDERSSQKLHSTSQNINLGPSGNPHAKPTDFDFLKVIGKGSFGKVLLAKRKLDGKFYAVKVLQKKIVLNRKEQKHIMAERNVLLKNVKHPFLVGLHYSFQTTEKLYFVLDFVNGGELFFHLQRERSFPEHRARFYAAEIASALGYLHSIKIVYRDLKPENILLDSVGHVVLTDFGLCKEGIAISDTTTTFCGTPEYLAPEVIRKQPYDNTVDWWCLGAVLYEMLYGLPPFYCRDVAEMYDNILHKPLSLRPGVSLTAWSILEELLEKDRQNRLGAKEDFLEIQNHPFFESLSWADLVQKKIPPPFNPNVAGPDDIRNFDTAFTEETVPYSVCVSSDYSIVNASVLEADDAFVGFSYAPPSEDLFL
Particulars: at 0.1 µM.

For assay [7], the target named is T3, Serine/threonine-protein kinase Sgk3 (Homo sapiens). The following applies: at 1 µM.
Assay [8] addresses 5'-AMP-activated protein kinase catalytic subunit alpha-1 (Homo sapiens) (UniProt Q13131). Particulars: at 0.1 µM.
For assay [9] the target is unchanged. Particulars: at 1 µM.
For assay [10], the target named is 5'-AMP-activated protein kinase catalytic subunit alpha-2 (Homo sapiens) (UniProt P54646). Particulars: at 0.1 µM.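 Further: mean inhibition measured on the AMPK complex of alpha2, beta1 and gamma1 subunits.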
5'-AMP-activated protein kinase catalytic subunit alpha-2 (Homo sapiens), sequence (P54646 whole entry, looked up): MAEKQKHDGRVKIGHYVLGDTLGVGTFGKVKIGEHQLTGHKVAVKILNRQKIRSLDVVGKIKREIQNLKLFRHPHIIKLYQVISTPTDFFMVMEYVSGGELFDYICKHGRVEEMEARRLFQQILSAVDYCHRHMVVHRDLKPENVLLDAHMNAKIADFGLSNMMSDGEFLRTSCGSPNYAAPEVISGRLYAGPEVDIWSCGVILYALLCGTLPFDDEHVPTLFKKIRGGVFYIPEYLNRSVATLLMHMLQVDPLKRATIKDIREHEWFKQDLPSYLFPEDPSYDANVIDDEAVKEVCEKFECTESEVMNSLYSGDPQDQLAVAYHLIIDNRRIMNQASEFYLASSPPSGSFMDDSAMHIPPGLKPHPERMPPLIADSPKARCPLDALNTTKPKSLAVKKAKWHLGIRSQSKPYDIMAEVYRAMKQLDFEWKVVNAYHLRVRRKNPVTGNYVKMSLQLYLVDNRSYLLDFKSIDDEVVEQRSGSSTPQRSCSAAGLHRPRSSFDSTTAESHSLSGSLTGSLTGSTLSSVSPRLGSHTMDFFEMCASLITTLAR

5'-AMP-activated protein kinase catalytic subunit alpha-1 (Homo sapiens), sequence (Q13131 whole entry, looked up): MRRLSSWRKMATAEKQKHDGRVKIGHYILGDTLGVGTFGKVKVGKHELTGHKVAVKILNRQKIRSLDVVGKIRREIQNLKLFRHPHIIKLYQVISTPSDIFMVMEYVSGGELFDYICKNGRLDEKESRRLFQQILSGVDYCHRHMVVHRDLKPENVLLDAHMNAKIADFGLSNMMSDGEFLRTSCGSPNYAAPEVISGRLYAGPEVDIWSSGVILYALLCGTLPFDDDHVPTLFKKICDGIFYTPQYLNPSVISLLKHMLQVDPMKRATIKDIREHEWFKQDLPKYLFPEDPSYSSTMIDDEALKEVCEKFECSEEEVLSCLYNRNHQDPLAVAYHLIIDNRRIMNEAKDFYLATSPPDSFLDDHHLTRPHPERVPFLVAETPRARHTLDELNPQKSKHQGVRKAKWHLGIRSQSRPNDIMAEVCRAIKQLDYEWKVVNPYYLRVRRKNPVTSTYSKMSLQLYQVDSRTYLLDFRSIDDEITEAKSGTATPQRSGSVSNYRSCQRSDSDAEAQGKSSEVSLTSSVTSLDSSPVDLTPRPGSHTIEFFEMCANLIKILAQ
Ribosomal protein S6 kinase alpha-6 (Homo sapiens), sequence (Q9UK32 whole entry): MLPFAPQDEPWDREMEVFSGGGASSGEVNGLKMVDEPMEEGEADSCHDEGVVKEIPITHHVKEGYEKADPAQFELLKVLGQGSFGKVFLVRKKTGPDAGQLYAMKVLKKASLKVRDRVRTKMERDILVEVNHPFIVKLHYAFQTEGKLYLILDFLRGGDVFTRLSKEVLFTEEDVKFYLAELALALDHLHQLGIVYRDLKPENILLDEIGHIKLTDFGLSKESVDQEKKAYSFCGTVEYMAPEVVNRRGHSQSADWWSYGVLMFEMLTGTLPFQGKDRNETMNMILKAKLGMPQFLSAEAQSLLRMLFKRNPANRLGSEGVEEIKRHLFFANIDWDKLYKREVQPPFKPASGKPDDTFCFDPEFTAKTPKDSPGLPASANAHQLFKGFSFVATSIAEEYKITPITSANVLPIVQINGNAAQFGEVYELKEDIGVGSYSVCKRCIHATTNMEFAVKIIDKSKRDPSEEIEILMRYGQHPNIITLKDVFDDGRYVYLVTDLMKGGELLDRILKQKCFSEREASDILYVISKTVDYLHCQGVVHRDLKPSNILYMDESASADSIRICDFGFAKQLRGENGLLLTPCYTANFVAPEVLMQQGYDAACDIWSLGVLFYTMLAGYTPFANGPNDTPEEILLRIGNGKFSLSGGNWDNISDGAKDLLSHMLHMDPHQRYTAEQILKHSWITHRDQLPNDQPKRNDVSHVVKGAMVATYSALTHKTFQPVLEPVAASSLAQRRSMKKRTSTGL

As usually defined, the inhibition is the drop in the measured response relative to a control, in per cent. Take `NS(=O)(=O)c1ccc(N/N=C2\C(=O)Nc3ccc(C(=O)NCCc4c[nH]cn4)cc32)cc1`: the inhibition in [1] was 22.2%; in assay [2], 4.44%; in assay [3], 14.1%; in assay [4], 4.28%; in [5] it was 5.53%; in assay [6], 3.07%. The inhibition in assay [7] worked out at 4.22%; in assay [8], 57.3%; in assay [9], 86.6%; in assay [10], 23.9%.

For `CCn1c(-c2nonc2N)nc2cncc(C(=O)N3CC[C@H](N)C3)c21`, the inhibition in assay [1] is 25%; in [2], 7.33%; in assay [3], 29.4%; in [4] it was 6.54%; in [5], 44.6%; in assay [6] it was 19.6%. Further, the inhibition in assay [7] was determined as 68.1%; in assay [8] it was 4.01%; in assay [9], 6.61%; in [10] it was 4.72%.

In the case of `CCn1c(-c2nonc2N)nc2ccncc21`, the inhibition in assay [1] was 1.11%; in assay [2], 0.13%; in assay [3], 1.04%; in assay [4] it was 2.07%; in assay [5] it was -2.06%; in assay [6] it was 0.78%. Further, the inhibition in [7] was 0.08%; in assay [8], 2.35%; in [9] it was 0.79%; in [10], -1.16%.

As for `O=C1NC(=O)C(c2cccc(Cl)c2)=C1Nc1ccc(O)c(Cl)c1`, the inhibition in [1] is 21.5%; in assay [2], 2.17%; in assay [3], 0.01%; in assay [4], 0.49%; in assay [5], 3.67%; in [6], -0.12%. Besides, the inhibition in assay [7] was -0.88%; in assay [8] it was 1.08%; in [9] it was 8.5%; in assay [10] it was 0.44%.

With `NC(=O)c1ccc(-c2nc(-c3ccccn3)c(-c3ccc4c(c3)OCO4)[nH]2)cc1`, the inhibition stood at 1.4% in assay [1]; 1.94% in assay [2]; 3.63% in assay [3]; 1.68% in assay [4]; 8.98% in [5]; 1.19% in assay [6]. In addition, the inhibition is 4.38% in assay [7], 2.69% in assay [8], 2.55% in [9] and 0.83% in assay [10].

Consider `Cc1cc(O)cc(C)c1/C=C/c1cncc(-c2nn[nH]n2)c1`, for which the inhibition in assay [1] is 0.92%; in assay [2] it was 3.17%; in assay [3], 2.09%; in assay [4], -1.45%; in assay [5] it was 1.25%; in assay [6] it was 1.96%. The inhibition in assay [7] was found to be 3.83%; in [8], 3.54%; in [9] it was 3.56%; in assay [10], 3.69%.

Regarding `[O-][S+]1CCN(Cc2ccc(-c3ccc4ncnc(Nc5ccc(OCc6ccccc6)c(F)c5)c4c3)o2)CC1`, the inhibition in [1] is 0.29%; in assay [2] it was 1.32%; in [3], 0.95%; in assay [4], 1.18%; in [5], -1.29%; in assay [6], 0.74%. Further, the inhibition in [7] was 2.23%; in assay [8], 0.77%; in assay [9] it was -0.08%; in [10], 0.83%.

With `CS(=O)(=O)Nc1ccc(N/C=C2\C(=O)Nc3ccccc32)cc1`, the inhibition in assay [1] is 11%; in [2], 0.01%; in assay [3] it was 12.3%; in assay [4], -2.1%; in assay [5], 1.93%; in assay [6] it was -3.12%. Moreover, the inhibition in [7] was -0.79%; in assay [8], 0.57%; in [9] it was 12%; in assay [10], -0.35%.

In the case of `COc1cc2ncn(-c3cc(O[C@@H](C)c4ccccc4Cl)c(C(N)=O)s3)c2cc1OC`, the inhibition in assay [1] was found to be 6.8%; in [2], 3.98%; in assay [3], 4.72%; in assay [4] it was 4.32%; in [5], 3.95%; in assay [6] it was 4.22%. The inhibition is 7.31% in assay [7], 3.57% in [8], 10.6% in assay [9] and 1.04% in assay [10].

For `COc1ccccc1Nc1ncc(-c2ccccc2)o1`, the inhibition is 0.95% in assay [1]; 2.95% in assay [2]; 4.31% in assay [3]; 5.64% in [4]; 0.66% in assay [5]; 4.99% in [6]. Also, the inhibition in assay [7] is 3.37%; in assay [8], 1.74%; in assay [9] it was 3.31%; in assay [10], 3.16%.

For `COc1cc2c(cc1Nc1nc(N3CCc4ccccc43)c3cc[nH]c3n1)N(C(=O)CN(C)C)CC2`, the inhibition is 0.95% in assay [1]; 0.53% in assay [2]; 1.07% in assay [3]; -0.51% in [4]; 2.34% in assay [5]; 1.69% in assay [6]. In addition, the inhibition in [7] was -0.59%; in [8] it was 2.03%; in [9] it was 0.36%; in assay [10], -1.68%.

With `COc1cc2ncn(-c3cc(O[C@H](C)c4ccccc4Cl)c(C(N)=O)s3)c2cc1OC`, the inhibition was 25.5% in assay [1]; 5.03% in [2]; 7.28% in assay [3]; 2.67% in assay [4]; 5.65% in [5]; 5.72% in [6]. Also, the inhibition in assay [7] was determined as 6.55%; in assay [8] it was 6.49%; in [9], 23.7%; in assay [10], 2.58%.

Consider `CCn1c(-c2nonc2N)nc2c(C#CC(C)(C)O)nc(CN3CCCC3)cc21`, for which the inhibition in assay [1] is 0.64%; in [2] it was -0.45%; in assay [3] it was 0.58%; in assay [4], 0.87%; in [5], -0.61%; in assay [6], 0.78%. For the same compound, the inhibition was 0.63% in [7], 2.98% in [8], 3.34% in assay [9] and 2.04% in assay [10].

As to `COc1ccc2cc(-c3c(-c4ccncc4)nc(-c4ccc([S+](C)[O-])cc4)n3C)ccc2c1` (centres undefined), the inhibition was 1.25% in assay [1]; 1.97% in assay [2]; 0.68% in [3]; 2.93% in [4]; -0.04% in [5]; 2.63% in [6]. The inhibition is 4.38% in [7], 3.11% in assay [8], 1.29% in assay [9] and 1.9% in assay [10].

Regarding `Nc1nc(-c2ccccn2)c(-c2ccc3ncccc3n2)s1`, the inhibition in [1] worked out at 0.55%; in assay [2], 4.14%; in assay [3], 2.85%; in [4], 0.04%; in [5], 1.55%; in assay [6], 2.89%. The inhibition was determined as 1.48% in assay [7], 0.55% in assay [8] and 2.96% in assay [9].

Consider `CCCN1CCC=C(c2ccc(Nc3nc(Nc4ccccc4C(N)=O)c4cc[nH]c4n3)c(C)c2)C1`, for which the inhibition was determined as 38.9% in [1]; 1.16% in [2]; 5.7% in assay [3]; 1.55% in assay [4]; 1.12% in assay [5]; 2.67% in assay [6]. For the same compound, the inhibition in assay [7] came out at 2.94%; in assay [8] it was 4.78%; in [9], 29.5%; in assay [10], 8.68%.

With `COc1cc(C=NNc2ncnc3c2cnn3-c2ccccc2)ccc1O`, the inhibition in assay [1] is 6.36%; in assay [2] it was 4.35%; in assay [3], 12.3%; in [4], 1.73%; in [5], 12.3%; in assay [6], 1.97%. In addition, the inhibition in assay [7] was determined as 1.32%; in [8], 2.74%; in [9] it was 4.76%; in assay [10], 0.75%.
